From PubChem BioAssay AID1159580 (chemical genetic matrix, 2015)
About 2,000 (36%) of roughly 5,500 compounds were called active. About 18% were inconclusive and are not listed. Rule as the data show it: active = normalized growth mostly below about 0.91 (no sharp cut-off); inconclusive = no clear call, values can overlap the other calls; inactive = mostly above about 0.92. The list shows a part of the results.

Test: chemical genetic growth profiling, strain panel (AID 1159580);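 also: tested at 20 µM; growth read once vehicle control cultures reached saturation at 30 °C; 1 = growth at the plate median or of vehicle wells; lower values mean less growth of the strain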
Settings: growth OD

Measured: normalized growth

CCc1ccc(CCOc2ccc(CC3SC(=O)NC3=O)cc2)nc1 (configuration not stated)
inactive: S. cerevisiae deletion strains, locus YJR075W, strain HOC1, stronger effect = lower value 0.997 | S. cerevisiae deletion strains, locus YKL009W, strain mrt4, stronger effect = lower value 1.01 | S. cerevisiae deletion strains, locus YKL068W, stronger effect = lower value 0.991 | S. cerevisiae deletion strains, locus YKL085W, strain MDH1 (second series), stronger effect = lower value 0.991 | S. cerevisiae deletion strains, locus YKL085W, strain MDH1, stronger effect = lower value 0.991 | S. cerevisiae deletion strains, locus YKL160W, strain elf1, stronger effect = lower value 1.02 | S. cerevisiae deletion strains, locus YKL190W, strain CNB1, stronger effect = lower value 1.02 | S. cerevisiae deletion strains, locus YKR001C, strain vps1, stronger effect = lower value 0.977 | S. cerevisiae deletion strains, locus YKR026C, strain gcn3, stronger effect = lower value 1.01 | S. cerevisiae deletion strains, locus YKR091W, strain srl3, stronger effect = lower value 0.999 | S. cerevisiae deletion strains, locus YLL001W, strain dnm1, stronger effect = lower value 1 | S. cerevisiae deletion strains, locus YLL026W, stronger effect = lower value 1.02 | S. cerevisiae deletion strains, locus YLL041C, strain sdh2, stronger effect = lower value 1.01 | S. cerevisiae deletion strains, locus YLR027C, strain aat2, stronger effect = lower value 1.01 | S. cerevisiae deletion strains, locus YLR039C, strain RIC1, stronger effect = lower value 0.914 | S. cerevisiae deletion strains, locus YLR058C, strain SHM2, stronger effect = lower value 1.01 | S. cerevisiae deletion strains, locus YLR102C, strain apc9, stronger effect = lower value 0.988 | S. cerevisiae deletion strains, locus YLR113W, strain HOG1, stronger effect = lower value 1.01 | S. cerevisiae deletion strains, locus YLR221C, strain rsa3, stronger effect = lower value 1.01 | S. cerevisiae deletion strains, locus YLR258W, strain gsy2, stronger effect = lower value 1.02 | S. cerevisiae deletion strains, locus YLR262C, strain YPT6 (second series), stronger effect = lower value 0.99 | S. cerevisiae deletion strains, locus YLR262C, strain YPT6, stronger effect = lower value 0.88 | S. cerevisiae deletion strains, locus YLR268W, strain sec22, stronger effect = lower value 0.993 | S. cerevisiae deletion strains, locus YLR320W, strain mms22, stronger effect = lower value 1.01 | S. cerevisiae deletion strains, locus YLR330W, strain CHS5, stronger effect = lower value 1.01 | S. cerevisiae deletion strains, locus YLR342W, strain FKS1 (second series), stronger effect = lower value 0.985 | S. cerevisiae deletion strains, locus YLR342W, strain FKS1, stronger effect = lower value 1.02 | S. cerevisiae deletion strains, locus YLR357W, strain rsc2, stronger effect = lower value 1.03 | S. cerevisiae deletion strains, locus YLR370C, strain arc18, stronger effect = lower value 1.01 | S. cerevisiae deletion strains, locus YLR371W, strain rom2, stronger effect = lower value 0.989 | S. cerevisiae deletion strains, locus YLR384C, strain iki3, stronger effect = lower value 1.01 | S. cerevisiae deletion strains, locus YLR418C, strain cdc73, stronger effect = lower value 0.969 | S. cerevisiae deletion strains, locus YML016C, strain PPZ1, stronger effect = lower value 0.997 | S. cerevisiae deletion strains, locus YML032C, strain rad52, stronger effect = lower value 0.998 | S. cerevisiae deletion strains, locus YML120C, strain ndi1, stronger effect = lower value 1.02 | S. cerevisiae deletion strains, locus YML124C, strain tub3, stronger effect = lower value 0.992 | S. cerevisiae deletion strains, locus YMR058W, strain fet3, stronger effect = lower value 1.01 | S. cerevisiae deletion strains, locus YMR078C, strain ctf18, stronger effect = lower value 0.985 | S. cerevisiae deletion strains, locus YMR125W, strain sto1, stronger effect = lower value 1.02 | S. cerevisiae deletion strains, locus YMR129W, stronger effect = lower value 1 | S. cerevisiae deletion strains, locus YMR205C, strain PFK2, stronger effect = lower value 0.997 | S. cerevisiae deletion strains, locus YMR223W, strain ubp8, stronger effect = lower value 0.995 | S. cerevisiae deletion strains, locus YMR231W, strain pep5, stronger effect = lower value 0.995 | S. cerevisiae deletion strains, locus YMR263W, strain SAP30, stronger effect = lower value 1.04 | S. cerevisiae deletion strains, locus YMR307W, strain GAS1, stronger effect = lower value 0.938 | S. cerevisiae deletion strains, locus YNL067W, strain RPL9B, stronger effect = lower value 1.06 | S. cerevisiae deletion strains, locus YNL071W, strain lat1, stronger effect = lower value 1.01 | S. cerevisiae deletion strains, locus YNL128W, strain TEP1, stronger effect = lower value 1.04 | S. cerevisiae deletion strains, locus YNL153C, strain GIM3, stronger effect = lower value 1 | S. cerevisiae deletion strains, locus YNL183C, strain NPR1, stronger effect = lower value 0.963 | S. cerevisiae deletion strains, locus YNL209W, strain ssb2, stronger effect = lower value 0.997 | S. cerevisiae deletion strains, locus YNL233W, strain BNI4, stronger effect = lower value 1.01 | S. cerevisiae deletion strains, locus YNL248C, strain rpa49, stronger effect = lower value 1.02 | S. cerevisiae deletion strains, locus YNL250W, strain rad50, stronger effect = lower value 0.995 | S. cerevisiae deletion strains, locus YNL271C, strain bni1, stronger effect = lower value 1 | S. cerevisiae deletion strains, locus YNL298W, strain CLA4, stronger effect = lower value 0.997 | S. cerevisiae deletion strains, locus YNL307C, strain MCK1, stronger effect = lower value 0.994 | S. cerevisiae deletion strains, locus YNL322C, strain KRE1 (second series), stronger effect = lower value 1.02 | S. cerevisiae deletion strains, locus YNL322C, strain KRE1, stronger effect = lower value 0.994 | S. cerevisiae deletion strains, locus YNR049C, strain mso1, stronger effect = lower value 1.01 | S. cerevisiae deletion strains, locus YNR052C, strain pop2, stronger effect = lower value 1.01 | S. cerevisiae deletion strains, locus YOL006C, strain TOP1, stronger effect = lower value 1 | S. cerevisiae deletion strains, locus YOL012C, strain htz1 1.21 | S. cerevisiae deletion strains, locus YOL147C, strain pex11, stronger effect = lower value 0.996 | S. cerevisiae deletion strains, locus YOR001W, strain rrp6, stronger effect = lower value 1.01 | S. cerevisiae deletion strains, locus YOR061W, strain CKA2, stronger effect = lower value 0.999 | S. cerevisiae deletion strains, locus YOR069W, strain VPS5, stronger effect = lower value 1 | S. cerevisiae deletion strains, locus YOR070C, strain gyp1, stronger effect = lower value 1.01 | S. cerevisiae deletion strains, locus YOR080W, strain dia2, stronger effect = lower value 1.01 | S. cerevisiae deletion strains, locus YOR083W, strain WHI5, stronger effect = lower value 1 | S. cerevisiae deletion strains, locus YOR106W, strain vam3, stronger effect = lower value 1.02 | S. cerevisiae deletion strains, locus YOR136W, strain idh2, stronger effect = lower value 1 | S. cerevisiae deletion strains, locus YOR144C, strain elg1, stronger effect = lower value 0.993 | S. cerevisiae deletion strains, locus YOR184W, strain ser1, stronger effect = lower value 0.971 | S. cerevisiae deletion strains, locus YOR231W, strain MKK1, stronger effect = lower value 0.98 | S. cerevisiae deletion strains, locus YOR265W, strain rbl2, stronger effect = lower value 1.01 | S. cerevisiae deletion strains, locus YOR270C, strain vph1, stronger effect = lower value 1.04 | S. cerevisiae deletion strains, locus YOR290C, strain snf2, stronger effect = lower value 1 | S. cerevisiae deletion strains, locus YOR316C, strain cot1, stronger effect = lower value 0.997 | S. cerevisiae deletion strains, locus YPL051W, strain arl3, stronger effect = lower value 1.01 | S. cerevisiae deletion strains, locus YPL055C, strain LGE1, stronger effect = lower value 1.02 | S. cerevisiae deletion strains, locus YPL078C, strain atp4, stronger effect = lower value 1.01 | S. cerevisiae deletion strains, locus YPL106C, strain sse1, stronger effect = lower value 1.02 | S. cerevisiae deletion strains, locus YPL240C, strain hsp82, stronger effect = lower value 1.02 | S. cerevisiae deletion strains, locus YPL241C, strain CIN2, stronger effect = lower value 1 | S. cerevisiae deletion strains, locus YPL256C, strain CLN2, stronger effect = lower value 0.936 | S. cerevisiae deletion strains, locus YPR119W, strain clb2, stronger effect = lower value 0.989 | S. cerevisiae deletion strains, locus YPR141C, strain kar3, stronger effect = lower value 0.994 | S. cerevisiae deletion strains, locus YPR163C, strain tif3, stronger effect = lower value 0.999 | S. cerevisiae deletion strains, locus YPR167C, strain met16, stronger effect = lower value 0.996 | S. cerevisiae deletion strains, strain wtn01, stronger effect = lower value 0.99 | S. cerevisiae strains, strain wild type, stronger effect = lower value 1.01
